{
  "source": "the supplement of paper PMC12819154",
  "about": "“High-throughput peptide-centric local stability assay extends protein–ligand identification to membrane proteins, tissues and bacteria” (Nature Structural & Molecular Biology, 2025);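 further: lysate desalted by size exclusion to strip endogenous ATP, peptide intensities built from DIA-NN precursor signals, and peptides missing any value discarded before comparison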",
  "data": [
    {"biological_target": "UniProt P0AEZ1", "sequence (P0AEZ1 whole entry)": "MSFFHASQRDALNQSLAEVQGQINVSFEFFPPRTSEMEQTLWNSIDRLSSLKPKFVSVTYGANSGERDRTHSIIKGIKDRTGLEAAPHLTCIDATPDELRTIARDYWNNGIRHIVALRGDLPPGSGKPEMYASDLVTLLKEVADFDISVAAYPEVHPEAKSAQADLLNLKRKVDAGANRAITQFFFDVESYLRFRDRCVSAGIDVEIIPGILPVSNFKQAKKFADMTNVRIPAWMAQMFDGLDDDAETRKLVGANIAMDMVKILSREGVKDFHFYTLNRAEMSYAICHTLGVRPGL", "experiment": "log2 fold change of tryptic peptide abundance, ligand vs vehicle (limited proteolysis) (log2 ratio); higher = more trypsin-susceptible (destabilized)", "conditions": "peptide sequence: DYWNNGIR; peptide start residue: 105; ligand concentration: 5 mM; sample: E. coli desalted lysate; replicate design: treated before aliquoting", "protocol": "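HT-PELSA: desalted E. coli K-12 BW25113 lysate (with 12 mM MgCl2) incubated with 5 mM ATP (pH 7) or water for 30 min at 25 C, then a 4 min trypsin pulse at 22 C. Peptides were quantified by DIA-MS (4 replicates). Value is the peptide log2 fold change (treated/control); negative = stabilized. Scale: negative = ligand-stabilized region.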", "values": [
      {"compound": "Nc1ncnc2c1ncn2[C@@H]1O[C@H](COP(=O)(O)OP(=O)(O)OP(=O)(O)O)[C@@H](O)[C@H]1O", "note": "[adenosine 5'-triphosphate]", "log2 fold change": -1.01}
    ]}
  ]
}
